Our source for the potency estimated from few doses values is publication PMC11062922 (Nature Chemical Biology, 2023).

Read-outs that look alike come from different tables or passages of the source.

The test system of one assay is AAK1. Also noted: species or system human, MV4-11 + K-562 + COLO205 + SK-N-BE2 + OVCAR-8. As to conditions: read-out: apparent Kd, n = 1.
A further assay deals with BMP2K. Details: species or system human, MV4-11 + K-562 + COLO205 + SK-N-BE2 + OVCAR-8. The conditions noted are these: read-out: apparent Kd, n = 1.
Another assay deals with CLK1. Also noted: species or system human, MV4-11 + K-562 + COLO205 + SK-N-BE2 + OVCAR-8. As to conditions: read-out: apparent Kd, n = 1.
The test system of another assay is CLK4. Details: species or system human, MV4-11 + K-562 + COLO205 + SK-N-BE2 + OVCAR-8. As to conditions: read-out: apparent Kd, n = 1.
In the next assay the test system is FLT4. Details: species or system human, MV4-11 + K-562 + COLO205 + SK-N-BE2 + OVCAR-8. The conditions noted are these: read-out: apparent Kd, compound concentrations: 100 nM and 1000 nM (sheet 'Samples'), n = 1.
A further assay has as its system GSK3A. Details: species or system human, MV4-11 + K-562 + COLO205 + SK-N-BE2 + OVCAR-8. As to conditions: read-out: apparent Kd, n = 1.
The test system of another assay is GSK3B. Details: species or system human, MV4-11 + K-562 + COLO205 + SK-N-BE2 + OVCAR-8. The conditions noted are these: read-out: apparent Kd, n = 1.
For a further assay, the system named is NUAK1. Details: species or system human, MV4-11 + K-562 + COLO205 + SK-N-BE2 + OVCAR-8. As to conditions: read-out: apparent Kd; compound concentrations: 100 nM and 1000 nM (sheet 'Samples'), CATDS: 5.2338687670537398E-2; n = 1.
The test system of a further assay is PAK4. Also noted: species or system human, MV4-11 + K-562 + COLO205 + SK-N-BE2 + OVCAR-8. The conditions noted are these: read-out: apparent Kd, compound concentrations: 100 nM and 1000 nM (sheet 'Samples'), n = 1.
In another assay the target is Q6ZSR9 (human, UniProt Q6ZSR9). Also noted: species or system MV4-11 + K-562 + COLO205 + SK-N-BE2 + OVCAR-8. The conditions noted are these: read-out: apparent Kd, n = 1.
Chain of Q6ZSR9 (Q6ZSR9 whole entry, looked up): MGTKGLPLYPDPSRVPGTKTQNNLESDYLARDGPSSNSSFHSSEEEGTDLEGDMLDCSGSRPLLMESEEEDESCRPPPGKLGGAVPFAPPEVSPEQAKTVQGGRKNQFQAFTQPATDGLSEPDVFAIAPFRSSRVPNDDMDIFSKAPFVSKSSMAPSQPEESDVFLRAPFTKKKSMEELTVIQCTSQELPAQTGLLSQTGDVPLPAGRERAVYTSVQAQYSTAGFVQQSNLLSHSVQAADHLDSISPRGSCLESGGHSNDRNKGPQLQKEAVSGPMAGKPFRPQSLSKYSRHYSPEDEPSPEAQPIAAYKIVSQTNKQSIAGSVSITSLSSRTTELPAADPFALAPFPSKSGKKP
A further assay has as its system MELK. Also noted: species or system human, MV4-11 + K-562 + COLO205 + SK-N-BE2 + OVCAR-8. As to conditions: read-out: apparent Kd; compound concentrations:100 nM and 1000 nM (sheet 'Samples'); n = 1.
A further assay has as its system RET. Also noted: species or system human, MV4-11 + K-562 + COLO205 + SK-N-BE2 + OVCAR-8. The conditions noted are these: read-out: apparent Kd, n = 1.
Another assay deals with CSNK2A1;CSNK2A3. Details: species or system human, MV4-11 + K-562 + COLO205 + SK-N-BE2 + OVCAR-8. The conditions noted are these: read-out: apparent Kd; compound concentrations: 100 nM and 1000 nM (sheet 'Samples'), CATDS: 1.72589051675766E-2; n = 1.
The subject of the next assay is GAK. Also noted: species or system human, MV4-11 + K-562 + COLO205 + SK-N-BE2 + OVCAR-8. As to conditions: read-out: apparent Kd; compound concentrations: 100 nM and 1000 nM (sheet 'Samples'), CATDS: 3.2430470905267197E-2; n = 1.
A further assay concerns PKN1. Details: species or system human, MV4-11 + K-562 + COLO205 + SK-N-BE2 + OVCAR-8. As to conditions: read-out: apparent Kd; compound concentrations: 100 nM and 1000 nM (sheet 'Samples'), CATDS: 1.7045557740064301E-2; n = 1.
The subject of another assay is PRKAG1. Details: species or system human, MV4-11 + K-562 + COLO205 + SK-N-BE2 + OVCAR-8. The conditions noted are these: read-out: apparent Kd; compound concentrations: 100 nM and 1000 nM (sheet 'Samples'), CATDS: 2.5293867995276598E-2; n = 1.
A further assay has as its system SIK2. Also noted: species or system human, MV4-11 + K-562 + COLO205 + SK-N-BE2 + OVCAR-8. As to conditions: read-out: apparent Kd; compound concentrations: 100 nM and 1000 nM (sheet 'Samples'), CATDS: 2.40988460516664E-2; n = 1.
Setting [1] is: compound concentrations:100 nM and 1000 nM (sheet 'Samples').

Regarding `COc1cc(Nc2nccc(-c3cnn4ncccc34)n2)cc(OC)c1` [GW801372X], the potency estimated from few doses in the assay on AAK1 (compound concentrations: 100 nM and 1000 nM (sheet 'Samples'), CATDS: 3.8573145954119099E-2) is 184 nM; in the assay on BMP2K (compound concentrations: 100 nM and 1000 nM (sheet 'Samples'), CATDS: 1.7916348880173499E-2) it was 1820 nM; in the assay on CLK1 (compound concentrations: 100 nM and 1000 nM (sheet 'Samples'), CATDS: 0.124159144382542), 18.2 nM; in the assay with CLK4 (compound concentrations: 100 nM and 1000 nM (sheet 'Samples'), CATDS: 0.10081286200227101), 26.6 nM; in the assay with FLT4 (CATDS: 1.8307563949858899E-2), 1650 nM; in the assay on GSK3A (compound concentrations: 100 nM and 1000 nM (sheet 'Samples'), CATDS: 2.1356053852556199E-2) it was 929 nM. In addition, the potency estimated from few doses in the assay on GSK3B (compound concentrations: 100 nM and 1000 nM (sheet 'Samples'), CATDS: 3.2546275447974102E-2) is 277 nM; with NUAK1, 94.5 nM; in the assay with PAK4 (CATDS: 2.0251882597793001E-2), 1120 nM; with Q6ZSR9 (compound concentrations: 100 nM and 1000 nM (sheet 'Samples'), CATDS: 3.9611085380352497E-2) it was 173 nM.
On to `CNc1cc(-c2ccc3c(N)n[nH]c3c2)nc(N)n1` [GSK2224810A], for which the potency estimated from few doses is 781 nM with AAK1 (setting [1]); 1040 nM in the assay on BMP2K (setting [1]); 314 nM in the assay with CLK1 (setting [1]); 154 nM in the assay with CLK4 (setting [1]); 898 nM with MELK; 687 nM in the assay with Q6ZSR9 (setting [1]). For the same compound, in the assay on RET (setting [1]), the potency estimated from few doses was 1070 nM.
As to `Cc1ccccc1C1=C(c2cn(C)c3ccccc23)C(=O)NC1=O` [RO0317612-000], the potency estimated from few doses with AAK1 (compound concentrations: 100 nM and 1000 nM (sheet 'Samples'), CATDS: 0.12392874635964) was 1650 nM.
Regarding `Nc1nc(Nc2ccccc2)cc(-c2ccc3c(N)n[nH]c3c2)n1` [GSK2225749A], the potency estimated from few doses is 130 nM in the assay on AAK1 (setting [1]), 554 nM in the assay on BMP2K (setting [1]), 823 nM in the assay on MELK and 125 nM in the assay with Q6ZSR9 (setting [1]).
`CNCc1ccc(-c2cc(-c3nc(-c4ccc(S(=O)(=O)C(C)C)cc4)cnc3N)on2)cc1` [VE-822]: the potency estimated from few doses in the assay with AAK1 (setting [1]) was 1850 nM; with GSK3A (setting [1]), 684 nM; in the assay with GSK3B (setting [1]), 810 nM; in the assay with Q6ZSR9 (setting [1]) it was 1240 nM.
Turning to `Cc1ccccc1-n1ncc(C(=O)c2ccccc2)c1N` [RO1151248-000], the potency estimated from few doses is 914 nM in the assay with AAK1 (compound concentrations: 100 nM and 1000 nM (sheet 'Samples'), CATDS: 2.38860019962077E-2); 2250 nM in the assay on CSNK2A1;CSNK2A3; 1670 nM in the assay with FLT4 (CATDS: 1.8880298651143101E-2); 506 nM in the assay with GAK; 584 nM in the assay on GSK3A (compound concentrations: 100 nM and 1000 nM (sheet 'Samples'), CATDS: 2.9908240641474598E-2); 813 nM with GSK3B (compound concentrations: 100 nM and 1000 nM (sheet 'Samples'), CATDS: 2.52342080828949E-2). Further, the potency estimated from few doses was 1110 nM with PAK4 (CATDS: 2.19543905026186E-2); 2350 nM in the assay with PKN1; 809 nM with PRKAG1; 967 nM with Q6ZSR9 (compound concentrations: 100 nM and 1000 nM (sheet 'Samples'), CATDS: 2.32948628287949E-2); 1090 nM with RET (compound concentrations: 100 nM and 1000 nM (sheet 'Samples'), CATDS: 2.2142525707208802E-2); 897 nM in the assay with SIK2.
